Where “and” joins values, the source holds several entries; their conditions need not be identical. Equal values may be shown once. Records with an inconclusive call do not appear. Calls of active or inactive are those of the source. Unless noted, calls come from the whole dose curve; as a rule, active = well fitted inhibition curve with a large enough effect; inconclusive = small, poorly fitted or top-dose-only effect; inactive = flat fitted curve, though single readings scatter.

A short description of the first assay: Cytotoxicity counterscreen for inhibitors of SARS-CoV-2 cell entry (AID 1645845; calls by dose curve; note: nearly all actives have a fitted effect of over 50% in size; for activity change, negative = cytotoxicity: % is set by controls: 0 for no effect and ±100 for the full control effect). Particulars: cell viability (SARS-CoV-2 entry assay cells); series mostly up to 57.1 µM; activity change, negative = cytotoxicity: at the top concentration. The gist of the method: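 Expi293F/hACE2 cells seeded overnight; cpd pin-transferred in DMSO, 1 h preincubation, + media, 48 h 37 C 5% CO2; ATPLite 1step luminescence; normalized to cells and no cells.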
For `C[N+]1(C)[C@@H]2CC[C@H]1CC(OC(=O)C(CO)c1ccccc1)C2` (stereo partly drawn), the compound was called inactive.

`CC(C)[N+](C)(CCC(C(N)=O)(c1ccccc1)c1ccccc1)C(C)C`: the compound was classed as inactive.

For the compound `CC(C)C(Br)C(=O)NC(N)=O` (stereo not drawn), the “activity change, negative = cytotoxicity” value was 1.41% (inactive).

Consider `N#Cc1nn(-c2c(Cl)cc(C(F)(F)F)cc2Cl)c(N)c1S(=O)C(F)(F)F` (stereo not drawn), for which the “activity change, negative = cytotoxicity” value is -26.6% (inactive).

With `CC[C@H]1C[C@H]2[C@@H]3CCC4=CC(=O)CC[C@@H]4[C@H]3CC[C@]2(C)[C@H]1O`, the “activity change, negative = cytotoxicity” value was -0.377% (inactive).

As for `C#C[C@]1(O)CC[C@H]2[C@@H]3CCC4=CC(=O)CCC4=C3C=C[C@@]21CC`, the “activity change, negative = cytotoxicity” value is -11.1% (inactive).

With `CC(Cc1ccccc1)NCc1ccccc1Cl` (stereo not drawn), the compound was classed as inactive.

For the compound `CN(C)C(=O)Oc1cc(OC(=O)N(C)C)cc(C(O)CNC(C)(C)C)c1` (stereo not drawn), the “activity change, negative = cytotoxicity” value was 4.58% (inactive).

In the case of `Cc1nnc2n1-c1sc(CCC(=O)N3CCOCC3)cc1C(c1ccccc1Cl)=NC2`, the result was inactive.

A short description of a further assay: Primary qHTS to identify inhibitors of SARS-CoV-2 cell entry (AID 1645846; calls by dose curve; note: nearly all actives have a fitted effect of over 45% in size). Particulars: SARS-CoV-2 pseudovirus cell entry assay, luminescence; activity change, negative = inhibition: at 57.1 µM (top of the series) unless noted; series mostly up to 57.1 µM. In short, it runs like this: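 Luminescence readout (Bright-Glo luciferase) 48 h after pseudoparticle addition. HEK293-ACE2 cells, 1500/well; compound pre-incubation 1 h; Normalized to spike PP and bald PP.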
Regarding `C[N+]1(C)[C@@H]2CC[C@H]1CC(OC(=O)C(CO)c1ccccc1)C2` (stereo partly drawn), the call was inactive.

Take `CC(C)[N+](C)(CCC(C(N)=O)(c1ccccc1)c1ccccc1)C(C)C`: the activity change, negative = inhibition is -0.507%.

With `CC(C)C(Br)C(=O)NC(N)=O` (stereo not drawn), the activity change, negative = inhibition is 4.07%.

As for `CCOC(=O)c1cncn1C(C)c1ccccc1` (stereo not drawn), the compound was classed as inactive.

On to `CC[C@H]1C[C@H]2[C@@H]3CCC4=CC(=O)CC[C@@H]4[C@H]3CC[C@]2(C)[C@H]1O`, for which the compound was called inactive.

As for `CC(Cc1ccccc1)NCc1ccccc1Cl` (stereo not drawn), the activity change, negative = inhibition was -7.69%.

`C[C@@H]1O[C@@H](O[C@@H]2C=C3CC[C@@H]4[C@H](CC[C@]5(C)[C@@H](c6ccc(=O)oc6)CC[C@]45O)[C@@]3(C)CC2)[C@H](O)[C@H](O)[C@H]1O`: the activity change, negative = inhibition was -97.4%.

As to `CCOC(=O)c1ncn2c1CN(C)C(=O)c1c(I)cccc1-2`, the outcome was inactive.

With `CN(C)C(=O)Oc1cc(OC(=O)N(C)C)cc(C(O)CNC(C)(C)C)c1` (stereo not drawn), the result was inactive.

The nature of a further assay: Primary qHTS for inhibitors of nuclear receptor binding SET domain protein 2 (NSD2) in an isogenic RCH-ACV NSD2 p.E1099K mutant (9B) (AID 1645876). For activity change, negative = viability loss: % is set by controls: 0 for no effect and ±100 for the full control effect. Note: nearly all actives have a fitted effect of over 70% in size. Note: potency is the fitted concentration of half-maximal effect. The settings on record: RCH-ACV (leukaemia line) NSD2 E1099K (9B) viability, CellTiter-Glo, 72 h; series mostly up to 44.9 µM; activity change, negative = viability loss: at the top concentration.
Consider `C[N+]1(C)[C@@H]2CC[C@H]1CC(OC(=O)C(CO)c1ccccc1)C2` (stereo partly drawn), for which the “activity change, negative = viability loss” value is 2.32% (inactive).

With `COc1cc(C[C@@H](C)N)c(OC)cc1C`, the “activity change, negative = viability loss” value was -39.9% [at 91.9 µM] (inactive).

As for `OC(O)C(Cl)(Cl)Cl`, the “activity change, negative = viability loss” value was -10.7% (inactive).

Take `C1CN2CCC1CC2`: the “activity change, negative = viability loss” value was 8.84% (inactive).

On to `O=C(CCCCl)c1ccc(F)cc1`, for which the “activity change, negative = viability loss” value was 3% (inactive).

As to `c1ccc2nc(N3CCNCC3)ccc2c1`, the “activity change, negative = viability loss” value is -3.62% (inactive).

`CC(C)[N+](C)(CCC(C(N)=O)(c1ccccc1)c1ccccc1)C(C)C`: the call was inactive.

`CCOC(=O)NC(O)C(Cl)(Cl)Cl` (stereo not drawn): the “activity change, negative = viability loss” value was -1.93% (inactive).

With `CC(C)C(Br)C(=O)NC(N)=O` (stereo not drawn), the “activity change, negative = viability loss” value was -5.53% (inactive).

`COc1ccc(OC)c(CC(C)N)c1` (stereo not drawn): the “activity change, negative = viability loss” value is -16.7% [at 91.9 µM] (inactive).

In the case of `COc1cc(N)c(Cl)cc1C(=O)NC1CN2CCC1CC2` (stereo not drawn), the “activity change, negative = viability loss” value is 3.98% (inactive).

Regarding `CCN(CC)CCOC(=O)C(C)(c1ccccc1)c1ccccc1`, the “activity change, negative = viability loss” value is -20.1% (inactive).

Consider `CCOC(=O)c1cncn1C(C)c1ccccc1` (stereo not drawn), for which the Potency entry was “inactive”.

As to `C#C[C@]1(O)CC[C@H]2[C@@H]3CCC4=CC(=O)CCC4=C3C=C[C@@]21CC`, the outcome was inactive.

As to `CCOC(=O)NC(C)(C)Cc1ccc(Cl)cc1`, the “activity change, negative = viability loss” value is 6.03% (inactive).

Take `COCC(=O)N(c1c(C)cccc1C)C(C)C(=O)OC` (stereo not drawn): the “activity change, negative = viability loss” value was -2.99% (inactive).

Take `ClC1=C(Cl)C2(Cl)C(CBr)CC1(Cl)C2(Cl)Cl` (stereo not drawn): the “activity change, negative = viability loss” value was -3.59% (inactive).

Turning to `CC(Cc1ccc2c(c1)OCO2)NO` (stereo not drawn), the “activity change, negative = viability loss” value is -18.4% [at 91.9 µM] (inactive).

Take `Oc1c(Br)cc(Br)cc1Br`: the “activity change, negative = viability loss” value was -3.16% (inactive).

For `NCc1cccnc1`, the outcome was inactive.

On to `CCOC(=O)C(c1c(O)c2ccccc2oc1=O)c1c(O)c2ccccc2oc1=O`, for which the outcome was inactive.

Consider `C[C@@H]1O[C@@H](O[C@@H]2C=C3CC[C@@H]4[C@H](CC[C@]5(C)[C@@H](c6ccc(=O)oc6)CC[C@]45O)[C@@]3(C)CC2)[C@H](O)[C@H](O)[C@H]1O`, for which the Potency is 10.5 nM (active) and 4.7 nM (active).

As to `CCCOC(=O)Cc1ccc(OCC(=O)N(CC)CC)c(OC)c1`, the “activity change, negative = viability loss” value was 3.44% (inactive).

Regarding `CCOC(=O)c1ncn2c1CN(C)C(=O)c1c(I)cccc1-2`, the “activity change, negative = viability loss” value was 1.14% (inactive).

Regarding `CN(C)C(=O)Oc1cc(OC(=O)N(C)C)cc(C(O)CNC(C)(C)C)c1` (stereo not drawn), the “activity change, negative = viability loss” value was -5.4% (inactive).

As for `CN1C[C@@H](NS(=O)(=O)N(C)C)C[C@@H]2c3cccc4c3c(cn4C)C[C@H]21`, the “activity change, negative = viability loss” value was -13.7% (inactive).

As for `Cc1nnc2n1-c1sc(CCC(=O)N3CCOCC3)cc1C(c1ccccc1Cl)=NC2`, the “activity change, negative = viability loss” value was -4.7% (inactive).

In the case of `CN1C(=O)CN=C(c2ccccc2)c2cc([N+](=O)[O-])ccc21`, the “activity change, negative = viability loss” value was 4.28% (inactive).

For `CCS(=O)(=O)C(C)(C)S(=O)(=O)CC`, the “activity change, negative = viability loss” value was -9.17% (inactive).

As for `COc1cc(CC#N)cc(OC)c1OC`, the “activity change, negative = viability loss” value was -4.86% (inactive).

As to `C[N+](C)(C)CCOC(=O)C(O)(c1ccccc1)c1ccccc1`, the “activity change, negative = viability loss” value was 0.417% (inactive).

Consider `CCNc1nc(Cl)nc(NCC)n1`, for which the “activity change, negative = viability loss” value was 7.37% (inactive).

As for `O=c1[nH]c2cc(Cl)ccc2n1C1CCNCC1`, the “activity change, negative = viability loss” value is 4.65% (inactive).

Consider `C[C@]12CC[C@H]3[C@@H](CC=C4C[C@@H](O)CC[C@@]43C)[C@@H]1CC[C@@H]2O`, for which the “activity change, negative = viability loss” value is 5.02% (inactive).

For `CCN1CCCC1CNC(=O)C(O)(c1ccccc1)c1ccccc1` (stereo not drawn), the “activity change, negative = viability loss” value is 1.95% (inactive).
